The supplement of paper PMC10849652
Of roughly 8,800 targets only a part is listed; those with a hit were picked by preference. About 0.5% of all pairs of compound and target were hits.

Assays:
Assay in all cases: log2 fold change, soluble protein after heating vs DMSO (PISA); higher = thermal stabilisation; K562 lysate, 10 uM; active = over 0.2 and 3.5 SD of the protein, either way, in both replicates (recomputed)
[1] = compound: CS(=O)(=O)CCNCc1ccc(-c2ccc3ncnc(Nc4ccc(OCc5cccc(F)c5)c(Cl)c4)c3c2)o1 [lapatinib]
Method in brief: (§1)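 K562 pellets were dounce-homogenised in PBS pH 7.4 with 1 mM MgCl2, and the crude extract at 1 mg/mL protein was treated with 10 μM compound for 30 min. Aliquots were heated for 3 min across 48°C-58°C, pooled, and brought to 0.5% NP-40 at 4°C; soluble protein was the supernatant after 21,000xg for 90 min. Soluble protein was quantified by TMTpro 16plex LC-MS/MS with channel sums equalised, and reported as log2 fold change in thermal stability against DMSO controls, with values from duplicates.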

[2] = compound: CS(=O)(=O)N1CCN(Cc2cc3nc(-c4cccc5[nH]ncc45)nc(N4CCOCC4)c3s2)CC1 [pictilisib]
Method in brief: as §1

[3] = compound: C[C@@H](Oc1cc(-c2cnn(C3CCNCC3)c2)cnc1N)c1c(Cl)ccc(F)c1Cl [crizotinib]
Method in brief: as §1

[4] = compound: C[C@H](C1=CC=C(C=C1)C(=O)NC2=C3C=CNC3=NC=C2)N
Method in brief: as §1

[5] = compound: C[C@H](Nc1ncnc2nc[nH]c12)c1cc2cccc(Cl)c2c(=O)n1-c1ccccc1 [duvelisib]
Method in brief: as §1

[6] = compound: Cc1cc(Nc2cc(CN3CCOCC3)c3nc(C)c(Cc4ccc(Cl)cc4F)n3n2)n[nH]1 [gandotinib]
Method in brief: as §1

[7] = compound: Cc1cc(Nc2cc(N3CCN(C)CC3)nc(Sc3ccc(NC(=O)C4CC4)cc3)n2)n[nH]1 [tozasertib]
Method in brief: as §1

[8] = compound: Cc1ccc(-n2nc(C(C)(C)C)cc2NC(=O)Nc2ccc(OCCN3CCOCC3)c3ccccc23)cc1 [doramapimod]
Method in brief: as §1

[9] = compound: Cc1ccc(NC(=O)c2ccc(CN3CC[C@H](N(C)C)C3)c(C(F)(F)F)c2)cc1Nc1nccc(-c2cncnc2)n1 [bafetinib]
Method in brief: as §1

[10] = compound: Cc1cccc(CC(=O)N2CCc3c2ccc(-c2cn(C)c4ncnc(N)c24)c3F)n1
Method in brief: as §1

[11] = compound: Cc1cn(-c2cc(NC(=O)c3ccc(C)c(Nc4nccc(-c5cccnc5)n4)c3)cc(C(F)(F)F)c2)cn1 [nilotinib]
Method in brief: as §1

[12] = compound: Cc1nc(Nc2n[nH]c3c2CN(C(=O)N[C@H](CN(C)C)c2ccccc2)C3(C)C)c2sccc2n1
Method in brief: as §1

[13] = compound: Cc1nc(Nc2ncc(C(=O)Nc3c(C)cccc3Cl)s2)cc(N2CCN(CCO)CC2)n1 [dasatinib]
Method in brief: as §1

[14] = compound: Cc1ncc(-c2ccnc(Nc3ccc(S(C)(=O)=O)cc3)n2)n1C(C)C
Method in brief: as §1

[15] = compound: Cn1cc(-c2ccc3c(c2)CCN3C(=O)Cc2cccc(C(F)(F)F)c2)c2c(N)ncnc21
Method in brief: as §1

[16] = compound: Cn1cc(CNCC2CCN(c3ncc(C(=O)NO)cn3)CC2)c2ccccc21 [quisinostat]
Method in brief: as §1

[17] = compound: Cn1cncc1[C@@](N)(c1ccc(Cl)cc1)c1ccc2c(c1)c(-c1cccc(Cl)c1)cc(=O)n2C [tipifarnib]
Method in brief: as §1

[18] = compound: NC(=O)Nc1cc(-c2cccc(F)c2)sc1C(=O)N[C@H]1CCCNC1
Method in brief: as §1

[19] = compound: NC(=O)c1cnc(N[C@@H]2CCCC[C@@H]2N)nc1Nc1cccc(-n2nccn2)c1
Method in brief: as §1

[20] = compound: NC1(c2ccc(-c3nc4ccn5c(=O)[nH]nc5c4cc3-c3ccccc3)cc2)CCC1
Method in brief: as §1

Measured: log2 fold change

SMTN isoform 6 (UniProt P53814)
Sequence of UniProt P53814 (P53814 whole entry, looked up): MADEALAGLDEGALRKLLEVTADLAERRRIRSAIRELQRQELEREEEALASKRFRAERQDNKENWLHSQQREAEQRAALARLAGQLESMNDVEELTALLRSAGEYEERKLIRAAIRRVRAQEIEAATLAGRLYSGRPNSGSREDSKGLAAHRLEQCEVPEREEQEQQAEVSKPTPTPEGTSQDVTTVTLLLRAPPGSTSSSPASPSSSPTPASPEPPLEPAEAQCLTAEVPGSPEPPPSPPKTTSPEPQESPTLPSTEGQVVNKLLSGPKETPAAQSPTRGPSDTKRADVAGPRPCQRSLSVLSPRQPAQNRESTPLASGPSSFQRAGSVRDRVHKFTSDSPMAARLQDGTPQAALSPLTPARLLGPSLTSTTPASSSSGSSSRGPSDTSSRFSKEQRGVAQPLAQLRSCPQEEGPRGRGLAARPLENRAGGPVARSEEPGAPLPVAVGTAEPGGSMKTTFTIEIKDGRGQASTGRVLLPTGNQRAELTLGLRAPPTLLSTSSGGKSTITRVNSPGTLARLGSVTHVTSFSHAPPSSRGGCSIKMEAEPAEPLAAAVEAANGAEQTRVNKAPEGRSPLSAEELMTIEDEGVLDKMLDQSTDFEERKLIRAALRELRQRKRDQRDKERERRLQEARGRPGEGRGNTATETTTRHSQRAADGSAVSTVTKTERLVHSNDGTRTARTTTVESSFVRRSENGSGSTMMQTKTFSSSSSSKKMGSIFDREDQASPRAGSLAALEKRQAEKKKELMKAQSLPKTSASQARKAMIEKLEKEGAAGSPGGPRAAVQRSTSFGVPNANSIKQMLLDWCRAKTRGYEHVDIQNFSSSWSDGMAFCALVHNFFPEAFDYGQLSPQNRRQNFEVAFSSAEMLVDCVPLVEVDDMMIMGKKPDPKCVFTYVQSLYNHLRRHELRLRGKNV
inactive: [1] 0.103 | [2] -0.042 | [3] -0.012 | [4] -0.06 | [5] 0.033 | [6] 0.032 | [7] 0.019 | [8] 0.006 | [9] 0.059 | [10] 0.028 | [11] -0.011 | [12] 0.134 | [13] -0.055 | [14] -0.022 | [15] 0.031 | [16] -0.065 | [17] -0.019 | [18] 0.021 | [19] -0.005 | [20] 0.089

SRM (UniProt P19623)
Sequence of UniProt P19623 (P19623 whole entry, looked up): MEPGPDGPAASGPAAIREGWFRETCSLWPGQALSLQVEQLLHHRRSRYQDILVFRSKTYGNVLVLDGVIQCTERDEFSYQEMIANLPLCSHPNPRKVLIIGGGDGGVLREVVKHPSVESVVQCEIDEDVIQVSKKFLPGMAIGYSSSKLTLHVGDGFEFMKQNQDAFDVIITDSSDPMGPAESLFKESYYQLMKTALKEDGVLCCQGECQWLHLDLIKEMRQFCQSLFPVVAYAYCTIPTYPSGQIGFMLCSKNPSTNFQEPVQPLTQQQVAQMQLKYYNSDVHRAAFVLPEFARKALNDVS
active: [5] 0.716
inactive: [1] -0.015 | [2] -0.013 | [3] -0.048 | [4] -0.032 | [6] -0.036 | [7] 0.01 | [8] -0.017 | [9] -0.009 | [10] -0.033 | [11] 0.026 | [12] -0.009 | [13] -0.008 | [14] 0.009 | [15] 0.012 | [16] 0.009 | [17] 0.014 | [18] 0.041 | [19] 0.017 | [20] 0.045

TAF9 (UniProt Q16594)
Sequence of UniProt Q16594 (Q16594 whole entry, looked up): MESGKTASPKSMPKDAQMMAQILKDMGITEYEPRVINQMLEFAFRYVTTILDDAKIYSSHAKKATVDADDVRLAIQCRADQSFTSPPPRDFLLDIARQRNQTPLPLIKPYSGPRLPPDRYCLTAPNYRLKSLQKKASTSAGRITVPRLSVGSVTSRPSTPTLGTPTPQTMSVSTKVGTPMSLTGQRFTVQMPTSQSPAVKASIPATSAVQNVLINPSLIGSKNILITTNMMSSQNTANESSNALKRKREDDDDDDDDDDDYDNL
inactive: [1] -0.06 | [2] -0.018 | [3] -0.004 | [4] 0.188 | [5] 0.084 | [6] -0.002 | [7] 0.156 | [8] 0.001 | [9] 0.018 | [10] -0.057 | [11] -0.043 | [12] 0.049 | [13] -0.017 | [14] -0.003 | [15] 0.021 | [16] -0.055 | [17] -0.029 | [18] 0.013 | [19] 0.084 | [20] -0.024

SMG7 (UniProt Q92540)
Sequence of UniProt Q92540 (Q92540 whole entry, looked up): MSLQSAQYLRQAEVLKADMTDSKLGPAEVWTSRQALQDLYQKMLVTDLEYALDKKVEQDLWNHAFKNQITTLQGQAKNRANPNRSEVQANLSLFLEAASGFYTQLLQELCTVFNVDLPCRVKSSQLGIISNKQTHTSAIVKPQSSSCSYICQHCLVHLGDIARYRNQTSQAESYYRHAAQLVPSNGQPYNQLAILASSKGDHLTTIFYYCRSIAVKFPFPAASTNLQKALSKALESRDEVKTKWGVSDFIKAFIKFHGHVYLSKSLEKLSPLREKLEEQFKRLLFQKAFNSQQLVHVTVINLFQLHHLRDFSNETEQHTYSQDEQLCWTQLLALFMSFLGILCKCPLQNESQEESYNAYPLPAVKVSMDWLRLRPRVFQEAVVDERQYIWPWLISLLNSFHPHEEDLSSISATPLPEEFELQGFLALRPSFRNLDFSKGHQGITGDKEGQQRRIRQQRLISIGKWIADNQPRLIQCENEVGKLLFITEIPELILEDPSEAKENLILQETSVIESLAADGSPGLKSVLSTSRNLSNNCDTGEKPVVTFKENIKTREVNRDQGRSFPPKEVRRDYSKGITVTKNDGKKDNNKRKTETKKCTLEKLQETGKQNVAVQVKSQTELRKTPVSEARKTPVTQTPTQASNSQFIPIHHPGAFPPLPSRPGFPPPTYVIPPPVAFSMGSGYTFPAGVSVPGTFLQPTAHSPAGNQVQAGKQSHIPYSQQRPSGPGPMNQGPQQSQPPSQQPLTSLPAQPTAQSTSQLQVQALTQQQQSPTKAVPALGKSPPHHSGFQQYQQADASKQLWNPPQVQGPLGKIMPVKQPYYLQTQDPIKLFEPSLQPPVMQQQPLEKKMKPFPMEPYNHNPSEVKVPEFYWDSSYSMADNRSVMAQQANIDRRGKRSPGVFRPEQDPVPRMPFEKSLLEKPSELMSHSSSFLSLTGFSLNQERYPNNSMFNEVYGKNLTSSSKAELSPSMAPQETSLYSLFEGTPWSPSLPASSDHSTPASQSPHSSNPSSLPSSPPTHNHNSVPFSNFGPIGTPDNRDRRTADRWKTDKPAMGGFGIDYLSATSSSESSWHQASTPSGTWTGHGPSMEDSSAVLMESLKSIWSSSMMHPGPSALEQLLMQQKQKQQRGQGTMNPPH
active: [8] -0.257
inactive: [1] 0.101 | [2] 0.1 | [3] 0.043 | [4] -0.035 | [5] 0.026 | [6] -0.018 | [7] 0.026 | [9] -0.008 | [10] 0.022 | [11] 0.001 | [12] -0.034 | [13] 0.003 | [14] -0.058 | [15] 0.03 | [16] 0.062 | [17] -0.072 | [18] 0.054 | [19] -0.067 | [20] 0.04

SLC19A1 (UniProt P41440)
Sequence of UniProt P41440 (P41440 whole entry, looked up): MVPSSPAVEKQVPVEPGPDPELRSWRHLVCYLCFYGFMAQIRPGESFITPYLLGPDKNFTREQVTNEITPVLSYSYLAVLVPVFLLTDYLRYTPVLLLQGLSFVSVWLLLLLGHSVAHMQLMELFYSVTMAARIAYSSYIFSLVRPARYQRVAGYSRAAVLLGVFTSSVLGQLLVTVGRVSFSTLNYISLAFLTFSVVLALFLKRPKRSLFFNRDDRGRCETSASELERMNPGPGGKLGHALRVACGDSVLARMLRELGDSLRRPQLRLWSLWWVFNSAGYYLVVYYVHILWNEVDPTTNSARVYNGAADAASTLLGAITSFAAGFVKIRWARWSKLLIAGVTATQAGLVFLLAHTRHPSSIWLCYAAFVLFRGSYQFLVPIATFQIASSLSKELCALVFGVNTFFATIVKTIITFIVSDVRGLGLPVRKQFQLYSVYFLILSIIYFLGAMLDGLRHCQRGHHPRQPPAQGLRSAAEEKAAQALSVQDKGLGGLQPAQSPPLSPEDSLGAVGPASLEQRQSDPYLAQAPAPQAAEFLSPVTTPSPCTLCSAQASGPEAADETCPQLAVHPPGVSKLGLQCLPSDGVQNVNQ
inactive: [1] -0.055 | [2] 0.005 | [3] -0.002 | [5] -0.037 | [6] 0.148 | [7] -0.021 | [8] 0.004 | [9] -0.053 | [10] 0.07 | [11] -0.026 | [12] 0.014 | [13] 0.019 | [14] -0.032 | [15] -0.017 | [16] -0.077 | [17] -0.01 | [18] -0.015 | [19] -0.027 | [20] -0.004
active: [4] -0.203

SMAP2 (UniProt Q8WU79)
Sequence of UniProt Q8WU79 (Q8WU79 whole entry, looked up): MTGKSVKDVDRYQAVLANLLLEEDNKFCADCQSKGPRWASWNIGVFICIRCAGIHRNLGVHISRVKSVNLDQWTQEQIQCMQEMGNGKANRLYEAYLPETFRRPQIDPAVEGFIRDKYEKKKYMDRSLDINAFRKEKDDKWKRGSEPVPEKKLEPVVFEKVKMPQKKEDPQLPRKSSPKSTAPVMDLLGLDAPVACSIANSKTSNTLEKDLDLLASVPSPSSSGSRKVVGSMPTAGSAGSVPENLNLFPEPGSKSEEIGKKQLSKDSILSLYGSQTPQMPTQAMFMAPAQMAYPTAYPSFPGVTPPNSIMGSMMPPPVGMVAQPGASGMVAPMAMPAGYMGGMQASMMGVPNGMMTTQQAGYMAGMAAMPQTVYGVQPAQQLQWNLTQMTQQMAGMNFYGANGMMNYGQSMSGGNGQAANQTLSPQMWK
inactive: [1] -0.017 | [2] -0.164 | [3] 0.102 | [4] 0.031 | [5] -0.008 | [6] -0.008 | [7] 0.054 | [8] -0.019 | [9] 0.051 | [10] -0.032 | [11] -0.058 | [12] 0.026 | [13] -0.013 | [14] 0.037 | [15] 0.06 | [16] 0.072 | [17] -0.038 | [18] 0.076 | [19] 0.026 | [20] 0.022

SYNE2 isoform 2 (UniProt Q8WXH0)
inactive: [1] -0.082 | [2] -0.103 | [3] 0.058 | [5] 0.073 | [6] 0.296 | [7] -0.003 | [8] 0.183 | [9] -0.194 | [10] 0.397 | [11] 0.086 | [12] -0.034 | [13] 0.032 | [14] -0.002 | [15] -0.024 | [16] -0.176 | [17] 0.005 | [18] -0.043 | [19] -0.021 | [20] -0.091
active: [4] -0.93

SNAP23 (UniProt O00161)
Sequence of UniProt O00161 (O00161 whole entry, looked up): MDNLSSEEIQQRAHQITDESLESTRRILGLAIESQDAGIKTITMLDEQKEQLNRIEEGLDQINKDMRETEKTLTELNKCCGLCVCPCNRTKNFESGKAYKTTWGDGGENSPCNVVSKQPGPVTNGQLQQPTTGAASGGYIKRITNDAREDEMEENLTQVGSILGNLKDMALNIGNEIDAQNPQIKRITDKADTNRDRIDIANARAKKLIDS
inactive: [1] 0.005 | [2] -0.035 | [3] 0.067 | [4] 0.034 | [5] -0.004 | [6] 0.007 | [7] 0.005 | [8] 0.002 | [9] 0.059 | [10] -0.05 | [11] 0.001 | [12] 0.015 | [13] 0.045 | [14] -0.013 | [15] 0 | [16] 0.035 | [17] 0.036 | [18] -0.019 | [19] -0.016 | [20] 0.031
